Compound activity deposited in PubChem BioAssay by National Center for Advancing Translational Sciences (NCATS).
Rows were chosen to be rich in hits. Some 13% of all compounds tested hit in one or more screens of this group.
HSD17B inh: blocks hydroxysteroid 17-beta dehydrogenase activity; Potency, µM (titrated, usually from 57.1 µM), most hits filed as inhibitors; 75,000 tested, 7.6% active; recombinant HSD17B10, NADH fluorescence kinetic;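 also: the protocol describes HADH2 (HSD17B10) and not the HSD17B4 of the title; nearly all actives have a fitted effect of over 70% in size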
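His-tagged E. coli-expressed HADH2 at 20 nM in 100 mM Tris-HCl pH 9.0 with 0.01 % Tween-20, preincubated 15 min with compound at room temperature. Reaction with 1 mM NAD+ and 90 uM beta-hydroxybutyryl coenzyme A; NADH fluorescence (360/450 nm) read kinetically over 4 min, last minus first point.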
4MU fluor: 4-MU region autofluorescence; compound autofluorescence, 340/450 nm, 4-MU equivalents; hits give high values; max dye-equivalent concentration, M; 59,000 tested, 11% active; in the data active = max dye-equivalent concentration above about 10 nM; inconclusive = mostly about 1.1 nM to 9.6 nM
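Compounds in 100 mM Tris, pH 8.0, incubated 15 min at room temperature, then fluorescence read at 340 nm excitation/450 nm emission. Signal converted to 4-MU dye-equivalent concentration using an on-plate six-point 4-MU standard curve.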
A350 autofl: compound fluoresces in the Alexa 350 spectral region | Compound autofluorescence, 340/450 nm, Alexa 350 dye-equivalents; hits give high values | max dye-equivalent concentration, M | 59,000 tested, 11% active | AID 590; in the data active = max dye-equivalent concentration above about 10 nM; inconclusive = mostly about 1.1 nM to 9.6 nM
HADH2 inh: inhibitors of human HADH2 dehydrogenase; AID 886; 73,000 tested, 3.4% active; recombinant HADH2, NADH fluorescence, beta-hydroxybutyryl-CoA; Potency, µM (titrated, usually from 57.1 µM), hits mostly inhibitors; Q99714; also: nearly all actives have a fitted effect of over 60% in size
Target sequence (Q99714 whole entry, looked up, one chain of several): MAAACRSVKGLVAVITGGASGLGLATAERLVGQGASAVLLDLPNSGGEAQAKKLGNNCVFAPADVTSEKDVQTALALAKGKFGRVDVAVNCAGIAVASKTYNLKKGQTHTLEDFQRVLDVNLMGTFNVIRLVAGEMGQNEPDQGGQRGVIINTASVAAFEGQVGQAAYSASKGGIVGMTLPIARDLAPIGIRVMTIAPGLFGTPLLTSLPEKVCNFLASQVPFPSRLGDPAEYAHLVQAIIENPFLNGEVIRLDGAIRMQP
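NADH fluorescence (ex 360/em 450 nm) read every 30 s for 4 min; activity taken as last-minus-first time point difference. Enzyme 20 nM, NAD+ 1 mM, beta-hydroxybutyryl-CoA 90 uM, pH 9.0 Tris buffer.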
AID923: qHTS Assay for Allosteric/Competitive Inhibitors of Caspase-1: Spectroscopic Profiling in AFC Spectral Region; compound fluorescence, AFC spectral region (405/520 nm); Potency, µM (top dose mostly 57.5 µM), hits mostly activators; 75,000 tested, 1.1% active
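Titrations up to 57 uM read every 20 sec for 3 min (405/520 nm) with 50 nM caspase 1 and 5 uM Ac-WEHD-AFC, pH 7.5 HEPES buffer. Fluorescence-vs-time intercept gave baseline, scaled against on-plate AFC standard.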
A number is an active result; i = inactive; ? = inconclusive; nt = no result given; [ ] = dose if it differs, or a comment. Unless noted, calls follow the shape of the dose curve; as a rule, active = well fitted curve in the direction sought with a large enough effect; inconclusive = small, poorly fitted or top-dose-only effect, or another doubt; inactive = no such curve, though single readings can be large; an effect the other way counts as inactive or inconclusive.

SMILES	HSD17B inh	4MU fluor	A350 autofl	HADH2 inh	AID923
c1ccc2nc3c(nc2c1)c1ccccc1n3CCN1CCOCC1	i	i	i	i	i
CCc1cccc(NC(=O)Nc2cccs2)c1	i	i	i	i	i
COC(=O)[C@@]1(Cc2ccccc2)[C@H]2c3cc(C(=O)N(C)C)n(C[C@H](O)CO)c3C[C@H]2CN1C(=O)c1ccccc1	i	nt	nt	i	i
CC(C)(C)c1nn(-c2ccccc2)c2[nH]c(=O)c(CNCc3ccco3)cc12	32µM	i	i	i	i
COc1ccccc1-c1cc(C(F)(F)F)nc(S(=O)(=O)CCCC(=O)Nc2cc(C)on2)n1	32µM	4.7e-07M	5e-07M	32µM	i
CCCCCn1c(=O)[nH]c2cc(C(=O)NCCN3CCOCC3)ccc2c1=O	?	2.2e-08M	2.4e-08M	25µM	i
O=C1c2ccccc2NC(c2ccc3c(c2)OCO3)N1O (stereo not given)	i	?	?	i	i
CCOc1cccc2cc(C(=O)N3CCc4ccccc4C3)c(=O)oc12	32µM	i	i	i	i
Cc1noc(C)c1C(=O)N1CCC2(CC1)CCN(c1ccncc1)CC2	i	i	i	i	i
Cn1c(=O)c2c(nc(N/N=C\c3ccccc3C(=O)O)n2C)n(C)c1=O	i[11.4 µM]	i	i	i[11.4 µM]	i[11.5 µM]
O=C(c1cccc(F)c1)N1CCC2(CC1)CN(c1ncccn1)C2	32µM	i	i	i	i
O=c1cc(CO)occ1O	i	i	i	i	i
Cc1nn2cc(-c3ccc(N)cc3)nc2s1	i	i	i	i	i
O=C(O)CNC(=O)c1ccc([N+](=O)[O-])cc1	?	nt	nt	i	i
Cc1cc(N)n2ncc(-c3ccccc3)c2n1	25µM	?	1.2e-08M	i	i
CC(C)(C)CC(C)(C)c1ccc(OCCO)cc1	i	nt	nt	i	i
COCCN(Cc1cc2ccccc2[nH]c1=O)C(=O)c1ccccc1OC	?	1.2e-08M	1.4e-08M	i	i
CC(C)(C)c1ccc(CN2CCN([C@H](c3ccccc3)c3ccc(Cl)cc3)CC2)cc1	i[11.4 µM]	i	i	i[11.4 µM]	i[11.5 µM]
CCOc1ccc2c(c1)C(C)=CC(C)(C)N2	32µM	6.2e-07M	5.5e-07M	20µM	i
CCCCS(=O)(=O)Nc1ccc(Cc2ccncc2)cc1	i	i	i	i	i
CCn1c(-c2cccc(Br)c2)n[nH]c1=S	i	i	i	?	i
CC12CCC(=O)N1c1c(sc3nc(N4CCOCC4)c4c(c13)CCCC4)C(=O)N2 (stereo not given)	nt	4.8e-07M	5.8e-07M	nt	nt
Cc1ccnc(NC(=O)CCC(=O)N(CC(=O)NC(C)(C)C)C2CCCC2)c1	i	i	i	i	i
CCCn1c(N2CCN(CC(=O)c3c[nH]c4ccccc34)CC2)nc2c1c(=O)[nH]c(=O)n2C	i	3.7e-08M	4.8e-08M	i	i
CCCCCS(=O)(=O)CCCCCCCCCCn1c(-c2ccc(O)cc2)c(C)c2cc(O)ccc21	32µM	nt	nt	?	i
SMILES	HSD17B inh	4MU fluor	A350 autofl	HADH2 inh	AID923
CNc1nc(OC)nc(N2CCOCC2)n1	i	2.9e-08M	2.7e-08M	i	i
C[N@+]1(CCC(=O)c2ccccc2)CC[C@H]2CC[C@H](C2)C1	i[11.4 µM]	i	i	i[11.4 µM]	i[11.5 µM]
CCn1c(N2CCN(CC(=O)c3c(C)n(C)c4ccccc34)CC2)nc2c1c(=O)[nH]c(=O)n2C	i	i	i	i	i
CCCOc1ccc(CSc2nnc(CCC)n2N)cc1	i	i	i	i	i
CC(C)(Sc1ccc(CCN(CCCCC2CCCCC2)C(=O)NC2CCCCC2)cc1)C(=O)O	20µM	i	i	i	i
CCCc1nnc(SCc2ccc(OC)cc2)n1N	32µM	3.3e-08M	3.2e-08M	32µM	i
Nc1c[n+](N2CCOCC2)no1	13µM	nt	nt	?	i
Cc1cc(N)n2ncc(-c3cccc(Br)c3)c2n1	20µM	nt	nt	i[11.4 µM]	i
CC(C)(C)C1CCc2[nH]c3ccccc3c(=O)c2C1 (stereo not given)	?	nt	nt	i	i
Cn1c(SCc2ccc(Br)cc2)nnc1-c1ccncc1	i	i	i	i	i
NC1CONC1=O (stereo not given)	i	nt	nt	nt	i
CC1CCC(NC(=O)CN2C(=O)C3CCCN3c3ncc(Cl)cc32)CC1 (stereo not given)	?	1.1e-08M	1.2e-08M	i	i
CCc1ccc(-c2cn3nc(C)c(C)nc3n2)cc1	nt	1.7e-06M	1.9e-06M	nt	nt
